Experimental data from PubChem BioAssay AID489042 (NMMLSC, 2010).
Unmarked numbers belong to inactive results. No stated cut-off is given here; in the data, active means inhibition score above about 11; inactive means the rest.

Experiment: yeast proliferation inhibition, dose response, BY4741, OD595, 24 h (AID 489042)
Settings: S. cerevisiae BY4741 growth, flow cytometer event count, 7 d (AID 449753), hits give high values

| SMILES | inhibition score |
| --- | --- |
| COc1ccc2cc(C3CC(c4ccco4)=NN3S(=O)(=O)c3ccccc3)c(Cl)nc2c1 (centres undefined) | 0 |
| CC(C)OC(=O)c1ccc2nc3ccccc3nc2c1 | 0 |
| CN(C)CCNc1ncnc2c1cnn2-c1ccc(Cl)cc1 | 0 |
| CCn1c2ccccc2c2n[nH]c(=S)nc21 | 0 |
| c1ccc2nc3ccccc3nc2c1 | 0 |
| COc1ccc2nc3ccccc3nc2c1 | 0 |
| O=C(OCc1c(F)cccc1Cl)c1cnc2ccccc2n1 | 0 |
| O=C(CN1CCN(c2ccccn2)CC1)Nc1ccccc1F | 0 |
| O=C(c1cccc2nc3ccccc3nc12)N1CCOCC1 | 0 |
| CSc1nnc(-c2ccc([N+](=O)[O-])cc2)o1 | 0 |
| CCN(CC)C(=O)CSc1nnc(-c2cccc(OC)c2)o1 | 0 |
| CCC(=Nc1ccccc1O)C1=C(O)CC(c2ccccc2)CC1=O (centres undefined) | 0 |
| [O-][n+]1c2ccccc2[n+]([O-])c2cc(O)ccc21 | 0 |
| Cc1cc(C)cc(NC(=O)CN2CCN(c3ccccn3)CC2)c1 | 0 |
| O=C(O)c1cnc2ccccc2n1 | 0 |
| N#CCc1nn(-c2ccccc2)c2ncnc(N)c12 | 0 |
| CSc1nnc2c3cc(F)ccc3n(C)c2n1 | 0 |
| NC(=O)CSc1nnc(-c2ccc([N+](=O)[O-])cc2)o1 | 0 |
| CC(C)(C)Nc1ncnc2c1cnn2-c1ccccc1 | 0 |
| Cc1cc2nc3ccc(N(C)C)cc3nc2cc1N | 0 |
| CNC(=O)c1cccc2nc3ccccc3nc12 | 0 |
| COc1ccc2c(c1)c1nnc(SC)nc1n2C | 0 |
| O=C1c2c(O)ccc(O)c2C(=O)c2c(NCCNCCO)ccc(NCCNCCO)c21 | 0 |
| CC(=O)[C@@]1(O)CCC2C3CC[C@H]4C[C@@H](O)CC[C@]4(C)C3CC[C@@]21C (some centres undefined) | 0 |
| COc1cccc2nc3cc(C)c(C)cc3nc12 | 0 |
| Cc1cc(C)c2[nH]c3nc(SCC(=O)O)nnc3c2c1 | 0 |
| COc1ccc2nc3cccc(OC)c3nc2c1 | 0 |
| FC(F)(F)c1nc2cc3nc4ccccc4[nH]c3cc2n1 | 0 |
| CC(C)OC(=O)CSc1nnc(-c2ccc(Cl)cc2Cl)o1 | 0 |
